# Measured values taken from PubChem BioAssay.
# Results filed as inconclusive are left out. Activity calls are given as the source filed them.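 The calls were made as follows, unless noted: active = viability at or below 30% in both replicate assays; inconclusive = viability at or below 30% in just one of the two assays; inactive = the rest.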
# Tests used:
# [1] = reduced viability of SK-BR-3 breast cancer cells – cell-based, 24 h, human, pilot screen (AID 572;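 active = viability at or below 10% of carrier control in both of two separate runs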;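 also: compound exposure lasted between 18 and 24 h rather than exactly 24 h; 100% = carrier-treated control wells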); settings: SK-BR-3 viability, CellTiter-Glo luminescence, at 10 µM, stronger effect = lower value
# [2] = HUVEC growth inhibition – cell-based, human, primary screen (AID 575); settings: HUVEC proliferation, CellTiter-Glo luminescence, 72 h; at 10 µM; stronger effect = lower value;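 also: 100% = median of untreated cell wells with 0.1% DMSO on each plate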
# [3] = H69AR cell proliferation blockers – human, duplicate replicates, primary screen (AID 580;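 active = viability at or under a set limit in both replicates, limit being median viability minus 3 SD, cut at about 48% in these data, passing the limit was not always enough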;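 also: 100% = mean luminescence of untreated wells and 0% = no signal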); settings: H69AR lung tumor cells viability, ATP luminescence, 72 h; at 10 µM; stronger effect = lower value
# [4] = yeast transport mutant growth inhibition pilot in 384-well plates, post-Golgi transport modulator project (AID 636; in the data active = inhibition above about 31%); settings: absorbance 615 nm, about 18 h, stronger effect = higher value
# [5] = growth suppression of yeast trafficking mutant, preliminary HTS, modulators of trafficking downstream of Golgi apparatus project, 1536-format plate, OD 615 nm (AID 637; in the data active = inhibition above about 30%); settings: yeast transport mutant growth, absorbance 615 nm, 18 h; stronger effect = higher value
# [6] = MRP1 drug-resistance reversers in H69AR cells – cell-based, doxorubicin co-treatment, pilot screen (AID 601;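 active = viability loss from added drug above about 55%, and viability with drug at most 40%, in both replicates, limit read from the data, passing the limit was not always enough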); settings: CellTiter-Glo, 72 h, at 10 µM; for differential viability (reversal): stronger effect = higher value
# [7] = S. cerevisiae growth inhibition in permissive medium (OD615), pilot counter-assay for S. cerevisiae lifespan shortening project, permissive growth control (AID 705;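 active = growth inhibition above 25% in both replicates, a cutoff set 3 SD above the mean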); settings: OD615, 24 h, at 10 µM, stronger effect = higher value
# [8] = S. cerevisiae growth inhibition in restrictive medium, OD615, pilot screen, restrictive growth control, yeast lifespan reduction project (AID 706;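 active = growth inhibition above a set limit, 3 SD over mean compound inhibition, in both replicates, cut at about 43% in these data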;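 also: modified DeaD lifespan yeast strain shifted to restrictive glucose medium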); settings: OD615, 48 h, at 10 µM, stronger effect = higher value
# [9] = doxorubicin toxicity protection in MRP-1 cells – H69AR cells, CellTiter-Glo, duplicate, MRP-1 activator project, pilot screen (AID 807;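 active = viability increase at or above a cutoff of the median across tested compounds plus 3 SD, cut at about 8.5% in these data, passing the limit was not always enough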;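 also: compound pretreatment 18-22 h then 72 h combined with doxorubicin; 0% = doxorubicin alone and 100% = vehicle without doxorubicin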); settings: H69AR viability with doxorubicin, CellTiter-Glo luminescence; at 10 µM; stronger effect = higher value
# [10] = viability of HCT116 without oncogenic beta-catenin – human colon tumor cells, pilot screen (AID 823;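 active = cell viability at or below a set limit in both duplicate runs, the limit being the all-compound median minus 4 SD, cut at about 23% in these data, passing the limit was not always enough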;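 also: 0% = wells killed by 20 µM Hyamine and 100% = untreated DMSO cell wells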); settings: HCT116 beta-catenin knockout viability, CellTiter-Glo, 60 h; at 10 µM; stronger effect = lower value
# [11] = viability of PTEN-null HCT116 cells – cell-based, HCT116 clonal line, CellTiter-Glo, pilot screen (AID 824;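 active = viability at or below 27.92% in each of two runs, the all-compound median minus 4 SD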;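 also: 0% = 20 µM Hyamine control and 100% = vehicle cell control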); settings: HCT116 PTEN-deleted viability, 60 h, at 10 µM, stronger effect = lower value
# [12] = RAM pathway blockade in budding yeast – dse1pr::URA3 reporter, 5-FOA selection, pilot screen (AID 869;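 active = inhibition over a set limit, the all-compound mean plus 3 SD, in both replicate runs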;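 also: 0% = DMSO wells with no growth and 100% = 10 µM 1-NA-PP1 with full growth; RAM network block rescues cells from 5-FOA so hits raise OD615 growth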); settings: S. cerevisiae dse1pr::URA3 5-FOA growth, OD615, 2 d; at 10 µM; stronger effect = higher value; strain carries analog-sensitive mutant Cbk1 kinase
# [13] = H69AR cells + 2 uM doxorubicin, measured here: viability with 2 uM doxorubicin, stronger effect = lower value
# [14] = H69AR cells, compound alone cytotoxicity
SMILES,viability [1],viability [2],viability [3],inhibition [4],inhibition [5],differential viability (reversal) ([6]; H69AR cells + 2 uM doxorubicin),"viability [6, 13] [%]","viability [6, 14] [%]",growth inhibition [7],growth inhibition [8],viability increase [9],viability [10],viability [11],inhibition [12]
O=C(C1CCCCC1)N1CCC(c2nc3c(nnn3Cc3ccccc3Cl)c(=O)[nH]2)CC1,90% (inactive),83.6% (inactive),73.9% (inactive),-3.24% (inactive),-9.27% (inactive),–,–,–,–,–,–,–,–,–
COc1cc(CC(=O)Oc2ccc3c(c2)OCO3)cc(OC)c1OC,98% (inactive),104% (inactive),84.8% (inactive),-2.93% (inactive),2.91% (inactive),0.695% (inactive),84.2,84.8,–,–,–,–,–,–
C=CCn1cnc2c(c1=O)c1nc3ccccc3nc1n2-c1ccc(C)cc1,105% (inactive),97.2% (inactive),86.9% (inactive),-5.48% (inactive),-1.61% (inactive),-6.75% (inactive),93.7,86.9,–,–,–,–,–,–
C1CNCCNCCNCCN1,101% (inactive),113% (inactive),95.7% (inactive),-0.26% (inactive),2.83% (inactive),0.16% (inactive),95.5,95.7,–,–,–,–,–,–
CCCCCCCCCCCCCCCC(O)C(N)CO (configuration not stated),60% (inactive),2.65% (active),–,–,–,-0.02% (inactive),1.44,1.42,–,–,–,–,–,–
CCOC(=O)N1CCC(n2c(SCC(=O)NCc3ccco3)nc3ccsc3c2=O)CC1,81% (inactive),88.3% (inactive),78.5% (inactive),-3.55% (inactive),2.67% (inactive),–,–,–,–,–,–,–,–,–
CCOC(=O)c1c(C)[nH]c(C(=O)Cn2c(=O)c3c(ncn3CC)n(Cc3ccccc3)c2=O)c1C,89% (inactive),98% (inactive),85.2% (inactive),-6.35% (inactive),-2.73% (inactive),-4.88% (inactive),90.1,85.2,–,–,–,–,–,–
CN1CCN(CCCN2c3ccccc3Sc3ccc(C(F)(F)F)cc32)CC1,91% (inactive),2.21% (active),–,1.43% (inactive),53.8% (active),-3.17% (inactive),4.2,1.03,–,–,–,–,–,–
OCCN1CCN(CCCN2c3ccccc3Sc3ccc(C(F)(F)F)cc32)CC1,3% (active),2.4% (active),–,–,–,-2.74% (inactive),3.77,1.03,–,–,–,–,–,–
O=S(=O)(NCc1cn2ccccc2n1)c1cc(F)ccc1F,107% (inactive),89.9% (inactive),96.6% (inactive),-5.68% (inactive),-6.36% (inactive),9.41% (inactive),87.2,96.6,–,–,–,–,–,–
CCOC(=O)c1ccccc1NC1c2ccccc2C(=O)N1C1CCN(C(=O)OCC)CC1 (configuration not stated),126% (inactive),76.2% (inactive),80.5% (inactive),-4.13% (inactive),-3.17% (inactive),37.6% (inactive),42.9,80.5,3.84% (inactive),4.88% (inactive),-7.16% (inactive),50.3% (inactive),46.2% (inactive),1.9% (inactive)
NC(=O)OCC(COC(N)=O)c1ccccc1,132% (inactive),89.3% (inactive),90.7% (inactive),-0.13% (inactive),2% (inactive),-6.82% (inactive),97.5,90.7,–,–,–,–,–,–
Cc1nn(Cc2ccccc2)c(C)c1NC(=O)c1cc(-c2ccco2)on1,103% (inactive),108% (inactive),102% (inactive),-5.6% (inactive),-0.55% (inactive),19.6% (inactive),82.6,102,–,–,–,–,–,–
CCOC(=O)c1[nH]c2ccc(Br)cc2c1NC(=O)CCN1CCC(C(=O)OCC)CC1,115% (inactive),77.3% (inactive),–,-2.53% (inactive),1.27% (inactive),12% (inactive),33.2,45.2,–,–,–,–,–,–
CSc1ccc(-c2cc(=O)c3ccccc3o2)cc1,110% (inactive),48.1% (inactive),–,-4.13% (inactive),-4.55% (inactive),-16.6% (inactive),73.6,56.9,–,–,–,–,–,–
CC1(C)Cc2c(C#N)c(SCCC#N)nc(N3CCOCC3)c2CS1,83% (inactive),86.6% (inactive),84.2% (inactive),-3.42% (inactive),-4.84% (inactive),–,–,–,–,–,–,–,–,–
CC(C)C(=O)N1CCN(c2nc(-c3ccccc3)c3c(c2C#N)CCCC3)CC1,103% (inactive),74.5% (inactive),89.2% (inactive),8.51% (inactive),5.09% (inactive),11.5% (inactive),77.7,89.2,–,–,–,–,–,–
Cc1cccc(NC(=O)c2ccc3ccccc3n2)n1,91% (inactive),86.6% (inactive),76.3% (inactive),-0.13% (inactive),-1.83% (inactive),-18.1% (inactive),94.3,76.3,–,–,–,–,–,–
CCCn1nc(NC(=O)c2cccs2)c2cc3cc(OC)ccc3nc21,102% (inactive),56.4% (inactive),–,-6.58% (inactive),2.58% (inactive),-18.7% (inactive),81.8,63.1,–,–,–,–,–,–
O=C(c1ccco1)N1CCN(CCCCN2C(=O)c3ccccc3C2=O)CC1,102% (inactive),90.5% (inactive),79.9% (inactive),-1.04% (inactive),0.32% (inactive),-12.3% (inactive),92.2,79.9,–,–,–,–,–,–
O=C(/C=C/c1ccccc1)c1ccccc1,107% (inactive),50.2% (inactive),–,1.95% (inactive),0.67% (inactive),-2.5% (inactive),4.56,2.06,–,–,–,–,–,–
CN(C)CCCN1c2ccccc2Sc2ccc(C(F)(F)F)cc21,4.5% (active),56.8% (inactive),–,–,–,-39.3% (inactive),51,11.7,–,–,–,–,–,–
CC1CCCN(S(=O)(=O)c2ccc(C(=O)Nc3nnc(-c4ccccc4Cl)o3)cc2)C1 (configuration not stated),87% (inactive),11.1% (active),18.9% (active),11.6% (inactive),6.56% (inactive),-19% (inactive),37.9,18.9,–,–,–,–,–,–
